{"source": "PubChem BioAssay (NCI)", "note": "About 83,000 compounds went through this panel and 20% of them were active in at least one assay; those are over-represented in the sample as a whole.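 Method: cells in 96-well plates; compound added at one concentration; 48 h incubation; percent growth measured; values under 10 scored active.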 Unmarked numbers belong to inactive results. The source made the active and inactive calls.", "data": [{"test_system": "HL-60(TB) leukemia", "experiment": "NCI-60 one-dose screen, 48 h (100 = growth as untreated, 0 = no growth, -100 = all killed)", "settings": "10 µM unless noted", "values": [{"compound": "CCOC(=S)Sc1ccc([N+](=O)[O-])cc1[N+](=O)[O-]", "growth": "-25.6% (active)"}, {"compound": "CC1(C)N=C(N)N=C(N)N1c1cccc(OCCOc2cccc([N+](=O)[O-])c2)c1", "growth": "17.6%"}, {"compound": "NC(=O)c1c(NC(=O)c2ccc3c(c2)OCO3)sc2c1CCC(=O)C2", "growth": "-58.3% (active)"}, {"compound": "Oc1[nH]c2ccc(Cl)cc2c1/C=c1/ccc2c(c1)N=C(c1ccc(C(F)(F)F)cc1)N=2", "growth": "75.1%"}, {"compound": "COc1ccc(OC)c(Cn2cc3c(c2)-c2oncc2CC3)c1", "growth": "13.7%"}, {"compound": "CCOC(=O)n1cc(C2=C(c3ccc(OC)c(OC)c3)COC2=O)c2ccccc21", "growth": "-28.7% (active)"}, {"compound": "c1ccc2nc(Cn3cc[n+](Cc4ccc5ccccc5n4)c3)ccc2c1", "growth": "8.58% (active)"}, {"compound": "CCn1cc(C(=O)O)c(=O)c2cc(F)c(N3CCN(CC(=O)Nc4ccc(/C(C)=N/OC)cc4)CC3)cc21", "growth": "90.9%"}, {"compound": "O=[N+]([O-])c1cccc(-c2nc3sccn3c2-c2ccnc(NCCCNS(=O)(=O)c3ccc(Cl)cc3)n2)c1", "growth": "26.1%"}, {"compound": "CCN(CC)CCC(=O)Nc1ccc(Cn2nnc3c2C(=O)c2nnn(Cc4ccc(NC(=O)CCN(CC)CC)cc4)c2C3=O)cc1", "growth": "-36.4% (active)"}, {"compound": "COc1ccc(OC2=CC(=O)c3ccc(C)nc3C2=O)cc1", "growth": "52.1%"}, {"compound": "COc1cc([C@@H]2NC(=O)NC(C)=C2C(=O)Nc2nc(-c3ccc(Cl)cc3)cs2)ccc1O", "growth": "100%"}, {"compound": "COc1cc2c(cc1OC)-c1ccc3cc4c(cc3c1N(CCCn1ccnc1)C2)OCO4", "growth": "3.45% (active)"}, {"compound": "COc1cc(C(=O)Nc2cc(O)c(C/C=C(\\C)CCC=C(C)C)c(O)c2)cc2c1O[C@]1(C)CC[C@@H](O)C(C)(C)[C@H]1C2", "growth": "-3.87% (active)"}, {"compound": "O=C(O)CCNS(=O)(=O)c1ccc(-c2ccccc2)cc1", "growth": "188%"}, {"compound": "CC/C=C\\C[C@H](O)C/C=C1/C(=O)C=C[C@@H]1C/C=C\\CCCC(=O)NC", "growth": "-27.2% (active)"}, {"compound": "COc1ccc(Cn2cc(C(=O)N=Nc3c(O)[nH]c4ccc(Br)cc34)nn2)cc1", "growth": "85.2%"}, {"compound": "O=C1/C(=C/c2ccc3c(c2)OCO3)SC(=S)N1C1c2ccccc2Oc2ccccc21", "growth": "86.1%"}, {"compound": "Nc1c(C(=O)Nc2cccc(C(F)(F)F)c2)sc2nc3c(cc12)C(O)CCC3", "note": "(stereo not given)", "growth": "-0.216% (active)"}, {"compound": "O=C(NNC(=O)c1nc2cc(F)ccc2n2cccc12)c1cnccn1", "growth": "17.8%"}, {"compound": "CCCN(CCC)CC(O)COc1ccccc1C(=O)Nc1ccccc1", "note": "(stereo not given)", "growth": "17.3%"}, {"compound": "C#CCNC(=O)CC[C@]1(C)[C@H]2CC[C@@H]3[C@@H]([C@@](C)(O)CCC=C(C)C)CC[C@@]3(C)[C@]2(C)CC[C@H]1C(=C)C", "growth": "-41% [100 µM] (active)"}, {"compound": "CC(C)(C)CC(C)(C)Cc1ccc(OCCOCC[N+](C)(C)Cc2ccccc2)cc1", "growth": "-52.6% (active)"}, {"compound": "COc1ccc(Oc2ccc(/C=C/C(=O)c3cc4ccccc4oc3=O)cc2)cc1", "growth": "31.1%"}, {"compound": "C#CCNC(=O)[C@]1(C)CCC[C@@]2(C)[C@H]1CC=C1C=C(C(C)C)CC[C@@H]12", "growth": "131%"}]}]}
